Among the test systems are CSNK1G1; CSNK1G2; CSNK1G3; CSNK2A1; CSNK2A2; DAPK1; DAPK2; DAPK3; DDR1; DDR2; DMPK; DYRK1A.
Details in all cases: concentration: 1 μM, replicates: in singlicate; n = 1
For another assay, the system named is T1, CTK.
T1 construct: gene MATK

In a further assay the test system is T2, DCAMKL1.
T2 construct: gene DCLK1

Another assay relates to T3, DCAMKL2.
T3 construct: gene DCLK2

The test system of a further assay is T4, DCAMKL3.
T4 construct: gene DCLK3

For the next assay, the system named is T5, DLK.
T5 construct: gene MAP3K12

In the next assay the test system is T6, DMPK2.
T6 construct: gene CDC42BPG

The next assay deals with T7, DRAK1.
T7 construct: gene STK17A

The next assay deals with T8, DRAK2.
T8 construct: gene STK17B
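Note: KINOMEscan kinase panel screen.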

On to `O=C1NC(=O)C(c2ccccc2Cl)=C1Nc1cccc(Cl)c1` [SB-342409], for which the “%Inh” value came to 14% in the assay with CSNK1G1; 0% with CSNK1G2; 26% in the assay with CSNK1G3; 0% with CSNK2A1; 0% in the assay with CSNK2A2; 24% in the assay with CTK. Moreover, the “%Inh” value is 0% in the assay on DAPK1; 0% with DAPK2; 15% in the assay with DAPK3; 13% in the assay with DCAMKL1; 10% in the assay on DCAMKL2; 14% in the assay with DCAMKL3. The “%Inh” value is reported as 9% with DDR1; 0% in the assay on DDR2; 0% in the assay with DLK; 75% in the assay on DMPK2; 1% with DMPK; 1% with DRAK1. Also, the “%Inh” value amounted to 0% in the assay on DRAK2 and 61% with DYRK1A.
`O=C(Nc1c(F)cccc1F)c1cc(C(=O)c2ccccc2F)c[nH]1` [GSK1326180]: the “%Inh” value is 0% in the assay with CSNK1G1; 0% in the assay on CSNK1G2; 21% in the assay on CSNK1G3; 0% with CSNK2A1; 0% in the assay on CSNK2A2; 0% with CTK. Moreover, the “%Inh” value in the assay on DAPK1 is on record as 0%; in the assay on DAPK2, 4%; with DAPK3, 4%; with DCAMKL1 it was 0%; with DCAMKL2 it was 0%; in the assay with DCAMKL3, 36%. Further, the “%Inh” value stood at 0% with DDR1; 13% in the assay with DDR2; 14% with DLK; 0% with DMPK2; 0% with DMPK; 10% in the assay on DRAK1. Further, the entries for the “%Inh” value in the assay on DRAK2 and in the assay on DYRK1A were 0% and 2%, respectively.
Take `CN(C)CCNS(=O)(=O)c1ccc(-c2ccnc3[nH]ccc23)cc1` [GSK977620]: the “%Inh” value amounted to 0% with CSNK1G1; 0% in the assay on CSNK1G2; 5% with CSNK1G3; 30% in the assay on CSNK2A1; 11% in the assay on CSNK2A2; 0% in the assay with CTK. Further, the “%Inh” value is 76% in the assay on DAPK1; 44% in the assay on DAPK2; 88% with DAPK3; 18% in the assay with DCAMKL1; 16% in the assay on DCAMKL2; 15% with DCAMKL3. The “%Inh” value in the assay with DDR1 was determined as 7%; in the assay with DDR2 it was 0%; with DLK, 26%; in the assay with DMPK2, 30%; in the assay with DMPK it was 74%; in the assay with DRAK1 it was 71%. The “%Inh” value worked out at 28% in the assay on DRAK2 and 69% in the assay on DYRK1A.
Regarding `O=C(Nc1n[nH]c2nc(-c3ccccc3O)ccc12)C1CC1` [SB-711880], the “%Inh” value in the assay on CSNK1G1 stood at 0%; in the assay on CSNK1G2, 0%; in the assay on CSNK1G3 it was 28%; with CSNK2A1, 49%; with CSNK2A2, 84%; in the assay on CTK, 36%. Moreover, the “%Inh” value in the assay on DAPK1 was 12%; in the assay on DAPK2, 0%; with DAPK3 it was 21%; with DCAMKL1, 22%; with DCAMKL2 it was 0%; in the assay on DCAMKL3, 0%. The “%Inh” value with DDR1 stood at 1%; in the assay on DDR2, 0%; in the assay with DLK it was 32%; in the assay on DMPK2, 0%; in the assay on DMPK, 0%; with DRAK1, 3%. Besides, the entries for the “%Inh” value with DRAK2 and in the assay on DYRK1A were 0% and 9%, respectively.
For `COc1cccc(CC(=O)N2CCc3cc(-c4cn(C)c5ncnc(N)c45)ccc32)c1` [GSK2608899], the “%Inh” value in the assay with CSNK1G1 was 23%; in the assay with CSNK1G2, 5%; in the assay with CSNK1G3 it was 29%; in the assay on CSNK2A1 it was 14%; with CSNK2A2, 15%; with CTK, 0%. Moreover, the “%Inh” value with DAPK1 was 2%; in the assay on DAPK2, 0%; in the assay on DAPK3, 21%; in the assay with DCAMKL1 it was 26%; in the assay on DCAMKL2, 0%; in the assay on DCAMKL3, 14%. Moreover, the “%Inh” value in the assay on DDR1 worked out at 97%; in the assay with DDR2, 27%; with DLK, 36%; with DMPK2, 53%; with DMPK, 25%; in the assay with DRAK1, 4%. Moreover, the “%Inh” value is on record as 0% with DRAK2 and 6% in the assay on DYRK1A.
As to `c1ccc(Oc2ccc(Nc3ccnc4cc(-c5ccc(CN6CCCCC6)o5)ccc34)cc2)nc1` [GW567143], the “%Inh” value in the assay with CSNK1G1 came out at 0%; with CSNK1G2, 6%; in the assay on CSNK1G3 it was 3%; in the assay on CSNK2A1, 15%; in the assay with CSNK2A2 it was 12%; with CTK it was 5%. The “%Inh” value in the assay on DAPK1 is reported as 0%; in the assay with DAPK2, 0%; in the assay on DAPK3, 0%; with DCAMKL1, 4%; in the assay with DCAMKL2, 8%; in the assay on DCAMKL3, 25%. Also, the “%Inh” value in the assay on DDR1 turned out to be 30%; with DDR2, 35%; in the assay with DLK, 79%; with DMPK2, 0%; in the assay with DMPK, 0%; in the assay on DRAK1 it was 0%. Also, the “%Inh” value with DRAK2 amounted to 0%; in the assay with DYRK1A, 26%.
For `Cc1ccc(O)cc1Nc1ccnc2cc(-c3ccc(CN4CCCCC4)o3)ccc12` [GW557777], the “%Inh” value with CSNK1G1 amounted to 6%; in the assay on CSNK1G2 it was 5%; with CSNK1G3, 7%; with CSNK2A1, 0%; in the assay with CSNK2A2 it was 0%; in the assay on CTK it was 27%. Also, the “%Inh” value with DAPK1 came to 16%; with DAPK2 it was 3%; in the assay on DAPK3 it was 1%; in the assay with DCAMKL1, 25%; with DCAMKL2, 10%; in the assay on DCAMKL3, 0%. Also, the “%Inh” value in the assay on DDR1 turned out to be 98.1%; in the assay on DDR2 it was 94.5%; in the assay on DLK, 0%; in the assay on DMPK2, 7%; in the assay on DMPK, 0%; in the assay with DRAK1, 10%. The “%Inh” value in the assay on DRAK2 and with DYRK1A was 0% throughout.
On to `CCOc1nccc(-c2c(-c3ccc(F)cc3)ncn2C2CCNCC2)n1` [SB-249175], for which the “%Inh” value in the assay on CSNK1G1 is 0%; in the assay with CSNK1G2 it was 32%; with CSNK1G3, 0%; in the assay with CSNK2A1 it was 56%; in the assay with CSNK2A2 it was 65%; in the assay on CTK, 0%. In addition, the “%Inh” value in the assay with DAPK1 was found to be 0%; in the assay with DAPK2 it was 0%; in the assay with DAPK3, 0%; in the assay on DCAMKL1, 25%; in the assay with DCAMKL2, 24%; with DCAMKL3 it was 10%. For the same compound, the “%Inh” value with DDR1 is on record as 0%; with DDR2 it was 7%; with DLK, 0%; with DMPK2, 75%; with DMPK, 15%; in the assay with DRAK1, 0%. The “%Inh” value in the assay on DRAK2 was 0%; in the assay with DYRK1A, 1%.
With `CN(C)c1ncnc2nc[nH]c12` [SKF-31736], the “%Inh” value in the assay with CSNK1G1 was 3%; in the assay with CSNK1G2, 0%; in the assay with CSNK1G3, 0%; with CSNK2A1 it was 0%; in the assay with CSNK2A2 it was 5%; in the assay with CTK it was 36%. The “%Inh” value is 7% with DAPK1; 3% with DAPK2; 20% in the assay on DAPK3; 32% with DCAMKL1; 0% in the assay with DCAMKL2; 0% in the assay on DCAMKL3. The “%Inh” value turned out to be 0% in the assay with DDR1; 35% in the assay with DDR2; 12% with DLK; 0% with DMPK2; 2% in the assay with DMPK; 0% with DRAK1. The “%Inh” value with DRAK2 and in the assay with DYRK1A was 0% throughout.
For the compound `CN(C)CCOc1ccc(-c2cc(-c3ccc(Cl)c(O)c3)c(-c3ccncc3)[nH]2)cc1.Cl.Cl` [SB-684387], the “%Inh” value in the assay on CSNK1G1 stood at 36%; in the assay with CSNK1G2 it was 0%; with CSNK1G3, 37%; in the assay with CSNK2A1, 24%; in the assay on CSNK2A2, 32%; in the assay with CTK, 3%. In addition, the “%Inh” value in the assay with DAPK1 was 14%; with DAPK2 it was 0%; with DAPK3, 22%; in the assay with DCAMKL1 it was 21%; with DCAMKL2, 0%; with DCAMKL3 it was 10%. The “%Inh” value amounted to 56% in the assay with DDR1; 38% in the assay on DDR2; 14% with DLK; 41% in the assay on DMPK2; 29% in the assay with DMPK; 20% in the assay on DRAK1. In addition, the “%Inh” value in the assay with DRAK2 and in the assay with DYRK1A was 0% each time.

Source of the values: publication PMC5540273 (PLoS ONE, 2017).
